Assay results taken from PubChem BioAssay (NCI).
Compounds without any hit were thinned out: in the full panel of roughly 83,000, 20% have a hit.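 Single-concentration screen, 48 h exposure, 96-well plates. Endpoint: percent growth. Below 10 = active.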 The source made the active and inactive calls.

How the values were obtained:
Assay in all cases: NCI-60 one-dose screen, 48 h (100 = growth as untreated, 0 = no growth, -100 = all killed)
[1] = test system: DU-145 prostate; conditions: 10 µM unless noted
[2] = test system: K-562 leukemia; conditions: 10 µM unless noted
[3] = test system: MALME-3M melanoma; conditions: 10 µM unless noted
[4] = test system: MDA-MB-231 breast; conditions: 10 µM unless noted
[5] = test system: RXF 393 renal; conditions: 10 µM unless noted
[6] = test system: SF-268 CNS; conditions: 10 µM unless noted
[7] = test system: SF-295 CNS; conditions: 10 µM unless noted
[8] = test system: SF-539 CNS; conditions: 10 µM unless noted
[9] = test system: M14 melanoma; conditions: 10 µM unless noted
[10] = test system: HCT-15 colon; conditions: 10 µM unless noted
[11] = test system: HT29 colon; conditions: 10 µM unless noted
[12] = test system: SNB-75 CNS; conditions: 10 µM unless noted
[13] = test system: SNB-19 CNS; conditions: 10 µM unless noted
[14] = test system: U251 CNS; conditions: 10 µM unless noted
[15] = test system: PC-3 prostate; conditions: 10 µM unless noted
[16] = test system: SK-MEL-5 melanoma; conditions: 10 µM unless noted
[17] = test system: LOX IMVI melanoma; conditions: 10 µM unless noted
[18] = test system: SK-MEL-28 melanoma; conditions: 10 µM unless noted
[19] = test system: UACC-62 melanoma; conditions: 10 µM unless noted
[20] = test system: UACC-257 melanoma; conditions: 10 µM

Measured: growth

CC1=CC(=O)CC(C)(C)[C@@]1(O)/C=C/C(C)=C\C(=O)O
active: [1] -21.8% | [2] 0.164% | [3] -57.5% | [4] -18% | [5] -64.2% | [6] -5.99% | [7] -38.7% | [8] -46.5% | [9] -77.3% | [10] -23.1% | [11] -36.9% | [12] -41.2% | [13] -9.04% | [14] -18.5% | [15] -7.5% | [16] -83% | [17] -75.8% | [18] -34.6%

COC1=C(c2ccccc2)C(=O)C(OC)=C(c2ccccc2)C1=O
inactive: [1] 117% | [2] 77.2% | [3] 112% | [4] 94.5% | [5] 106% | [6] 106% | [7] 100% | [8] 102% | [9] 98.9% | [10] 97.6% | [11] 95% | [12] 56% | [13] 101% | [14] 91.6% | [15] 96.2% | [16] 103% | [19] 97.1% | [17] 95.2% | [18] 117%

N=c1c2cc(-c3ccccc3)oc2ncn1/N=C/c1ccccc1
inactive: [1] 96.7% | [2] 27.6% | [3] 48.9% | [4] 95.1% | [5] 49.4% | [6] 89% | [7] 84.3% | [8] 85.8% | [20] 85.6% | [10] 36.9% | [11] 73.6% | [13] 87.5% | [14] 84.7% | [15] 71.9% | [16] 90.8% | [19] 47.6% | [17] 66.3% | [18] 83.4%

COc1ccc(-c2cc(-c3cccc4ccccc34)n3c(n2)nc2ccccc23)cc1
inactive: [1] 37.8% | [2] 37.2% | [3] 32.4% | [4] 78.2% | [6] 46.6% | [7] 20.2% | [8] 45.7% | [20] 68.8% | [9] 52.1% | [10] 42.8% | [11] 33.8% | [12] 35.5% | [13] 39.9% | [14] 33.1% | [15] 35.8% | [16] 30.4% | [19] 33.7% | [17] 45.7% | [18] 70.2%

COc1ccc(-c2cc(-c3cccc4ccccc34)n3c(n2)nc2ccccc23)cc1OC
active: [7] 2.25%
inactive: [1] 15.7% | [2] 32.8% | [3] 16.9% | [4] 66.7% | [6] 35.3% | [8] 31.1% | [20] 60.8% | [9] 36% | [10] 27.4% | [11] 21.5% | [12] 40.7% | [13] 16.7% | [14] 20.4% | [15] 30.8% | [16] 17.9% | [19] 20% | [17] 30.9% | [18] 51.5%

COc1ccc(C2CC(c3ccc(Nc4nc(NCCO)nc(Nc5ccc(Cl)cc5)n4)cc3)=Nc3c(N)nc(N)nc3N2)cc1 (centres undefined)
inactive: [1] 73.1% | [3] 113% | [4] 77.3% | [6] 81.6% | [7] 82% | [8] 84.4% | [20] 113% | [9] 94.7% | [10] 14.1% | [11] 54.8% | [12] 117% | [13] 76.8% | [14] 66.4% | [15] 63.1% | [16] 59.8% | [19] 107% | [17] 12.9% | [18] 119%
active: [2] -10.1%

Cc1cc(O)c(=O)cc2c1C[C@H]1CC(C)(C)/C=C/C[C@]3(C)Oc4cc(=O)c(O)cc(C)c4C[C@H]3C[C@H](O)[C@@]1(C)O2
active: [2] -42.7% | [3] -8.22% | [5] 5.24% | [7] 4.92% | [8] 7.55% | [9] -25.9% | [11] 8.78% | [14] 3.83% | [15] 9.28% | [16] -46.5% | [19] -41% | [17] 6.81%
inactive: [1] 16.1% | [4] 17.4% | [6] 16.6% | [10] 18.5% | [12] 23.9% | [13] 11.2% | [18] 11.1%

CC[C@@](C)(NC(=O)C(C)(C)NC(=O)[C@@H](NC(=O)[C@@H]1CCCN1C(=O)C(C)(C)NC(=O)[C@H](CC(C)C)NC(=O)CNC(=O)C(C)(C)NC(=O)[C@@H](NC(=O)C(C)(C)NC(=O)[C@H](CCC(N)=O)NC(=O)[C@H](C)NC(=O)C(C)(C)NC(=O)[C@H](C)NC(=O)C(C)(C)NC(=O)[C@H](C)NC(=O)C(C)(C)NC(C)=O)C(C)C)C(C)C)C(=O)N[C@@H](CCC(N)=O)C(=O)N[C@@H](CCC(N)=O)C(=O)N[C@H](CO)CC1CCCCC1
inactive: [1] 35.1% [5 µM] | [2] 32.1% [5 µM] | [4] 32.7% [5 µM] | [5] 23.7% [5 µM] | [6] 32.6% [5 µM] | [7] 81.8% [5 µM] | [8] 18.8% [5 µM] | [9] 58.4% [5 µM] | [10] 101% [5 µM] | [11] 23% [5 µM] | [12] 13.4% [5 µM] | [13] 24.3% [5 µM] | [14] 29.2% [5 µM] | [15] 15.5% [5 µM] | [19] 31.1% [5 µM] | [18] 26.9% [5 µM]
active: [3] -18.4% [5 µM] | [16] -43.5% [5 µM] | [17] 0.772% [5 µM]

Cn1c(SC(C(=O)Nc2ccc(F)cc2)c2ccccc2)nc2ccccc2c1=O (centres undefined)
inactive: [1] 112% | [2] 103% | [3] 88% | [4] 99.4% | [5] 117% | [6] 106% | [7] 98.2% | [8] 96.1% | [20] 95.6% | [10] 102% | [11] 107% | [13] 98.9% | [14] 103% | [15] 95.8% | [16] 104% | [19] 95.2% | [17] 102% | [18] 114%

C/C=C/[C@@H]1C=C[C@@H]2C[C@H](C)CC[C@H]2[C@]1(C)/C(O)=C1/C(=O)[C@H](CO)N(C)C1=O
inactive: [1] 56.5% | [2] 46.5% | [3] 79.5% | [4] 80.1% | [5] 64.9% | [6] 54.8% | [7] 43.3% | [8] 58.5% | [9] 62.2% | [10] 39.4% | [11] 61.9% | [12] 75.5% | [13] 43.2% | [14] 47% | [15] 45.7% | [16] 52.4% | [19] 46.9% | [17] 53.5% | [18] 63.2%

CC(=O)NC(C)(C)C(=O)N1CCC[C@H]1C(=O)NC(C)(C)C(=O)N[C@@H](C)C(=O)NC(C)(C)C(=O)NC(C)(C)C(=O)N[C@@H](CCC(N)=O)C(=O)NC(C)(C)C(=O)N[C@H](C(=O)NC(C)(C)C(=O)NCC(=O)N[C@@H](CC(C)C)C(=O)NC(C)(C)C(=O)N1CCC[C@H]1C(=O)N[C@H](C(=O)NC(C)(C)C(=O)NC(C)(C)C(=O)N[C@@H](CCC(N)=O)C(=O)N[C@@H](CCC(N)=O)C(=O)N[C@H](CO)Cc1ccccc1)C(C)C)C(C)C
inactive: [1] 43.5% [4.25 µM] | [2] 22.2% [4.25 µM] | [4] 36.5% [4.25 µM] | [5] 18% [4.25 µM] | [6] 32.9% [4.25 µM] | [7] 22.2% [4.25 µM] | [8] 24.5% [4.25 µM] | [9] 51.3% [4.25 µM] | [10] 98.8% [4.25 µM] | [11] 27.4% [4.25 µM] | [12] 18.6% [4.25 µM] | [13] 19.1% [4.25 µM] | [14] 21.8% [4.25 µM] | [15] 14.9% [4.25 µM] | [19] 35% [4.25 µM] | [17] 18.6% [4.25 µM] | [18] 32.1% [4.25 µM]
active: [3] -10.6% [4.25 µM] | [16] -45.7% [4.25 µM]

COC(=O)[C@@]1(C)CC[C@]2(C)CC[C@]3(C)C(=CC(=O)[C@@H]4[C@@]5(C)Cc6c(n(CC#CCN7CCN(C)CC7)c7ccccc67)C(C)(C)[C@@H]5CC[C@]43C)[C@@H]2C1
inactive: [1] 54.5% | [3] 115% | [4] 67.2% | [6] 86.6% | [7] 85.9% | [8] 91.5% | [20] 106% | [9] 90.6% | [11] 14.4% | [12] 100% | [13] 54.3% | [14] 57.5% | [15] 62.1% | [16] 87.2% | [19] 97.7% | [18] 105%
active: [2] -5.29% | [10] 2.6% | [17] -91.6%

CCCCCCCCCC[C@@H](C)[C@@H]1CC(=O)N[C@H]([C@@H](C)O)C(=O)N[C@@H](C)C(=O)N[C@H](C)C(=O)N[C@@H](CCC(N)=O)C(=O)N[C@H](Cc2ccc(O)cc2)C(=O)N[C@@H](C(C)CC)C(=O)O1 (some centres undefined)
inactive: [1] 57.1% | [2] 40.6% | [3] 65.7% | [4] 96.6% | [5] 97.5% | [6] 84.8% | [7] 36.2% | [8] 60.5% | [9] 79.4% | [10] 101% | [11] 68.3% | [12] 52.5% | [13] 51.9% | [14] 51.6% | [15] 39% | [16] 48.1% | [19] 92.4% | [17] 71.2% | [18] 82.5%
